Experimental data reported in PubChem BioAssay (NCI).
Compounds without any hit were thinned out: in the full panel of roughly 83,000, 20% have a hit.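 Percent growth is the endpoint: 0 to 100 indicates growth inhibition (40 means 60% inhibition), 0 means no net growth, and negative values indicate cell death.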 A number with no mark means an inactive call. How the source made its calls: active means growth percent below 10; inactive means the rest.

System: HL-60(TB) leukemia
Test: NCI-60 one-dose screen, 48 h (100 = growth as untreated, 0 = no growth, -100 = all killed)
Conditions: 10 µM unless noted

| SMILES | growth |
| --- | --- |
| COc1ccc(Nc2nc(NCc3ccccc3)c3ccccc3n2)cc1 | 89.5% |
| COC[C@H](C)n1c(C2CCOCC2)nc2cnc3cc(-c4c(C)noc4C)c(OC)cc3c21 | 31.5% |
| CN(C)CCOC(=O)Nc1ccc(Cc2ccc(NC(=O)OCCN(C)C)cc2)cc1 | 52.8% [100 µM] |
